# The entries come from a sample that favours the strongest signals as a whole.
# B1: Threefoil (Haloarcula marismortui) (protein)
# chain: GSSHHHHHHHHHHSSGLVPRGSHMGDGYYKLVARHSGKALDVENASTSDGANVIQYSYSGGDNQQWRLVDLGDGYYKLVARHSGKALDVENASTSDGANVIQYSYSGGDNQQWRLVDLGDGYYKLVARHSGKALDVENASTSDGANVIQYSYSGGDNQQWRLVDL
# Key:
# Assay in all cases: glycan array binding signal (z-score within array); higher = stronger binding
# Details in all cases: glycan notation: IUPAC condensed, linker removed
# [1] = biological target: Fuc(a1-2)Gal(b1-3)GalNAc(a1-3)[Fuc(a1-2)]Gal(b1-4)GlcNAc
# Procedure, shortened: (§1)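 Arrays were curated from the Consortium for Functional Glycomics database, 3228 in total, and kept only where the protein sequence was available. Binding is expressed as a within-array Z-score. This score was averaged across arrays of the same protein sequence at different concentrations or buffers and across linkers, and negative values can be read as non-binding.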
# [2] = biological target: Fuc(a1-2)Gal(b1-3)GlcNAc(b1-2)Man(a1-3)[Fuc(a1-2)Gal(b1-3)GlcNAc(b1-2)Man(a1-6)]Man(b1-4)GlcNAc(b1-4)[Fuc(a1-6)]GlcNAc
# Procedure, shortened: as §1
# [3] = biological target: Fuc(a1-2)Gal(b1-3)GlcNAc(b1-3)Gal(b1-4)Glc
# Procedure, shortened: as §1
# Fuc(a1-2)Gal(b1-4)Glc = biological target: Fuc(a1-2)Gal(b1-4)Glc
# Procedure, shortened: as §1
# [4] = biological target: Fuc(a1-2)Gal3S(b1-4)GlcNAc
# Procedure, shortened: as §1
# [5] = biological target: Fuc(a1-2)Gal6S(b1-4)Glc6S
# Procedure, shortened: as §1
# [6] = biological target: Fuc(a1-2)[GalNAc(a1-4)]Gal(b1-4)GlcNAc
# Procedure, shortened: as §1
# [7] = biological target: Fuc(a1-3)[Gal(b1-4)]GlcNAc
# Procedure, shortened: as §1
# Gal(a1-3)Gal(b1-3)GlcNAc = biological target: Gal(a1-3)Gal(b1-3)GlcNAc
# Procedure, shortened: as §1
# [8] = biological target: Gal(a1-3)Gal(b1-3)[Fuc(a1-4)]GlcNAc(b1-2)Man(a1-3)[Gal(a1-3)Gal(b1-3)[Fuc(a1-4)]GlcNAc(b1-2)Man(a1-6)]Man(b1-4)GlcNAc(b1-4)GlcNAc
# Procedure, shortened: as §1
# Gal(a1-4)Gal(b1-4)Glc = biological target: Gal(a1-4)Gal(b1-4)Glc
# Procedure, shortened: as §1
# [9] = biological target: Gal(b1-3)GlcNAc(b1-2)[Gal(b1-3)GlcNAc(b1-6)]Man(a1-6)[Gal(b1-3)GlcNAc(b1-2)Man(a1-3)]Man(b1-4)GlcNAc(b1-4)GlcNAc
# Procedure, shortened: as §1
# [10] = biological target: Gal(b1-3)GlcNAc(b1-3)Gal(b1-3)GlcNAc
# Procedure, shortened: as §1
# [11] = biological target: Gal(b1-3)GlcNAc(b1-3)Gal(b1-4)GlcNAc(b1-3)Gal(b1-4)GlcNAc(b1-2)[Gal(b1-3)GlcNAc(b1-3)Gal(b1-4)GlcNAc(b1-3)Gal(b1-4)GlcNAc(b1-6)]Man(a1-6)[Gal(b1-3)GlcNAc(b1-3)Gal(b1-4)GlcNAc(b1-3)Gal(b1-4)GlcNAc(b1-2)Man(a1-3)]Man(b1-4)GlcNAc(b1-4)[Fuc(a1-6)]GlcNAc
# Procedure, shortened: as §1
# [12] = biological target: Gal(b1-3)[Fuc(a1-4)]GlcNAc(b1-3)Gal(b1-4)GlcNAc
# Procedure, shortened: as §1
# [13] = biological target: Gal(b1-3)[Neu5Ac(a2-6)]GlcNAc(b1-4)Gal(b1-4)Glc
# Procedure, shortened: as §1
# [14] = biological target: Gal(b1-3)[Neu5Ac(b2-6)]GalNAc
# Procedure, shortened: as §1
# [15] = biological target: Gal(b1-4)GalNAc(b1-3)[Fuc(a1-2)]Gal(b1-4)GlcNAc
# Procedure, shortened: as §1
# [16] = biological target: Gal(b1-4)GlcNAc(a1-6)Gal(b1-4)GlcNAc
# Procedure, shortened: as §1
# Gal(b1-4)GlcNAc(b1-2)Man = biological target: Gal(b1-4)GlcNAc(b1-2)Man
# Procedure, shortened: as §1
# [17] = biological target: Gal(b1-4)GlcNAc(b1-2)[Gal(b1-4)GlcNAc(b1-4)]Man(a1-3)[Gal(b1-4)GlcNAc(b1-2)Man(a1-6)]Man(b1-4)GlcNAc(b1-4)GlcNAc
# Procedure, shortened: as §1
# [18] = biological target: Gal(b1-4)GlcNAc(b1-2)[Gal(b1-4)GlcNAc(b1-4)]Man(a1-3)[GlcNAc(b1-4)][Gal(b1-4)GlcNAc(b1-2)[Gal(b1-4)GlcNAc(b1-6)]Man(a1-6)]Man(b1-4)GlcNAc(b1-4)GlcNAc
# Procedure, shortened: as §1
# [19] = biological target: Gal(b1-4)GlcNAc(b1-2)[Gal(b1-4)GlcNAc(b1-6)]Man(a1-6)[Gal(b1-4)GlcNAc(b1-2)Man(a1-3)]Man(b1-4)GlcNAc(b1-4)GlcNAc
# Procedure, shortened: as §1
# [20] = biological target: Gal(b1-4)GlcNAc(b1-2)[Gal(b1-4)GlcNAc(b1-6)]Man(a1-6)[Gal(b1-4)GlcNAc(b1-2)Man(a1-3)]Man(b1-4)GlcNAc(b1-4)[Fuc(a1-6)]GlcNAc
# Procedure, shortened: as §1
# [21] = biological target: Gal(b1-4)GlcNAc(b1-2)[Gal(b1-4)GlcNAc(b1-6)]Man(a1-6)[GlcNAc(b1-4)][Gal(b1-4)GlcNAc(b1-2)[Gal(b1-4)GlcNAc(b1-4)]Man(a1-3)]Man(b1-4)GlcNAc(b1-4)[Fuc(a1-6)]GlcNAc
# Procedure, shortened: as §1
# [22] = biological target: Gal(b1-4)GlcNAc(b1-3)Gal(b1-4)GlcNAc(b1-2)[Gal(b1-4)GlcNAc(b1-3)Gal(b1-4)GlcNAc(b1-6)]Man(a1-6)[Gal(b1-4)GlcNAc(b1-3)Gal(b1-4)GlcNAc(b1-2)Man(a1-3)]Man(b1-4)GlcNAc(b1-4)[Fuc(a1-6)]GlcNAc
# Procedure, shortened: as §1
# [23] = biological target: Gal(b1-4)GlcNAc(b1-3)Gal(b1-4)GlcNAc(b1-3)Gal(b1-4)GlcNAc(b1-2)Man(a1-3)[Gal(b1-4)GlcNAc(b1-3)Gal(b1-4)GlcNAc(b1-3)Gal(b1-4)GlcNAc(b1-2)Man(a1-6)]Man(b1-4)GlcNAc(b1-4)[Fuc(a1-6)]GlcNAc
# Procedure, shortened: as §1
# [24] = biological target: Gal(b1-4)GlcNAc(b1-3)Gal(b1-4)GlcNAc(b1-3)Gal(b1-4)GlcNAc(b1-2)[Gal(b1-4)GlcNAc(b1-3)Gal(b1-4)GlcNAc(b1-3)Gal(b1-4)GlcNAc(b1-6)]Man(a1-6)[Gal(b1-4)GlcNAc(b1-3)Gal(b1-4)GlcNAc(b1-3)Gal(b1-4)GlcNAc(b1-2)Man(a1-3)]Man(b1-4)GlcNAc(b1-4)[Fuc(a1-6)]GlcNAc
# Procedure, shortened: as §1
# [25] = biological target: Gal(b1-4)GlcNAc(b1-3)Gal(b1-4)GlcNAc(b1-3)Gal(b1-4)GlcNAc(b1-3)Gal(b1-4)GlcNAc(b1-2)Man(a1-3)[Gal(b1-4)GlcNAc(b1-3)Gal(b1-4)GlcNAc(b1-3)Gal(b1-4)GlcNAc(b1-3)Gal(b1-4)GlcNAc(b1-2)Man(a1-6)]Man(b1-4)GlcNAc(b1-4)[Fuc(a1-6)]GlcNAc
# Procedure, shortened: as §1
# [26] = biological target: Gal(b1-4)GlcNAc(b1-3)Gal(b1-4)GlcNAc(b1-3)Gal(b1-4)GlcNAc(b1-3)Gal(b1-4)GlcNAc(b1-2)[Gal(b1-4)GlcNAc(b1-3)Gal(b1-4)GlcNAc(b1-3)Gal(b1-4)GlcNAc(b1-3)Gal(b1-4)GlcNAc(b1-6)]Man(a1-6)[Gal(b1-4)GlcNAc(b1-3)Gal(b1-4)GlcNAc(b1-3)Gal(b1-4)GlcNAc(b1-3)Gal(b1-4)GlcNAc(b1-2)Man(a1-3)]Man(b1-4)GlcNAc(b1-4)[Fuc(a1-6)]GlcNAc
# Procedure, shortened: as §1
binder,measurement,setting,value
B1,glycan array binding signal (z-score),[1],-0.165
same,glycan array binding signal (z-score),[2],0.056
same,glycan array binding signal (z-score),[3],-0.192
same,glycan array binding signal (z-score),Fuc(a1-2)Gal(b1-4)Glc,-0.107
same,glycan array binding signal (z-score),[4],-0.199
same,glycan array binding signal (z-score),[5],-0.153
same,glycan array binding signal (z-score),[6],-0.341
same,glycan array binding signal (z-score),[7],-0.151
same,glycan array binding signal (z-score),Gal(a1-3)Gal(b1-3)GlcNAc,-0.298
same,glycan array binding signal (z-score),[8],-0.217
same,glycan array binding signal (z-score),Gal(a1-4)Gal(b1-4)Glc,0.139
same,glycan array binding signal (z-score),[9],0.155
same,glycan array binding signal (z-score),[10],-0.266
same,glycan array binding signal (z-score),[11],0.426
same,glycan array binding signal (z-score),[12],0.307
same,glycan array binding signal (z-score),[13],-0.13
same,glycan array binding signal (z-score),[14],-0.229
same,glycan array binding signal (z-score),[15],-0.231
same,glycan array binding signal (z-score),[16],0.067
same,glycan array binding signal (z-score),Gal(b1-4)GlcNAc(b1-2)Man,-0.105
same,glycan array binding signal (z-score),[17],3.48
same,glycan array binding signal (z-score),[18],8.13
same,glycan array binding signal (z-score),[19],0.527
same,glycan array binding signal (z-score),[20],3.39
same,glycan array binding signal (z-score),[21],6.8
same,glycan array binding signal (z-score),[22],6.34
same,glycan array binding signal (z-score),[23],6.67
same,glycan array binding signal (z-score),[24],9.87
same,glycan array binding signal (z-score),[25],3.74
same,glycan array binding signal (z-score),[26],7.31
